Source: PubChem BioAssay
Activity calls are given as the source filed them.

Assays:
[1] = test system: Plasmodium falciparum Sir2 (PF13_0152, Sir2A); assay: pfSir2 binders on small-molecule microarrays, primary screen, biochemical, small-molecule microarray, 635 nm fluorescence (AID 1098); conditions: small-molecule microarray binding, fluorescence 635 nm; higher = more signal;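 note: score merges spot fluorescence intensity with its signal-to-noise ratio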
[2] = small-molecule microarray binders of probe aDKK1, primary screen, biochemical, biotinylated probe, 635/667 nm fluorescence (AID 1099); conditions: higher = more signal;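 note: score merges 667nm spot fluorescence with signal to noise across triplicate slides; reference of the scale not given here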
[3] = small-molecule microarray binders of probe aCHRDL2, primary screen, biochemical, biotinylated probe, 635/667 nm fluorescence (AID 1100); conditions: higher = more signal
[4] = splicing luciferase reporter signal modulators, primary screen, spliceosome inhibition project, cell-based, HEK293, splice +/- reporter (AID 1101); conditions: luminescence, 24 h, higher = more signal, called active from +8 up or from −8 down;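 note: HEK293 cells carrying a splicing-competent luciferase reporter gene; test concentration not given here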
[5] = target: Fibroblast growth factor 10 (Homo sapiens) (UniProt O15520); assay: FGF10 binders on small-molecule microarrays, primary screen, biochemical, small-molecule microarray, 635 nm fluorescence (AID 1102); conditions: FGF10 binding, fluorescence 635 nm, higher = more signal
Sequence of Fibroblast growth factor 10 (Homo sapiens) (O15520 whole entry, looked up): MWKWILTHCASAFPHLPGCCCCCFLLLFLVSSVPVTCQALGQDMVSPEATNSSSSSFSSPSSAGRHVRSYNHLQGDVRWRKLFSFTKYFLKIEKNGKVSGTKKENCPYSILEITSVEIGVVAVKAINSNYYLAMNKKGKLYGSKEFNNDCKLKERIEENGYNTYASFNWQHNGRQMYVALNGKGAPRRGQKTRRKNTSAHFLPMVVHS

[6] = test system: glycogen synthase kinase-3 (GSK3A per assay name; protocol says GSK3B); assay: GSK3 binders on small-molecule microarrays, primary screen, biochemical, small-molecule microarray, 635 nm fluorescence, GSK3A (AID 1103); conditions: small-molecule microarray binding, fluorescence 635 nm; higher = more signal; note: the record names both GSK3A and GSK3B
[7] = target: Epidermal growth factor receptor (Homo sapiens) (UniProt P00533); assay: EGFR binders on small-molecule microarrays, primary screen, biochemical, small-molecule microarray, 635 nm fluorescence (AID 1104); conditions: EGFR binding, higher = more signal;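 note: score merges 667 nm emission intensity with spot signal to noise over triplicate slides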
Sequence of Epidermal growth factor receptor (Homo sapiens) (P00533 whole entry, looked up): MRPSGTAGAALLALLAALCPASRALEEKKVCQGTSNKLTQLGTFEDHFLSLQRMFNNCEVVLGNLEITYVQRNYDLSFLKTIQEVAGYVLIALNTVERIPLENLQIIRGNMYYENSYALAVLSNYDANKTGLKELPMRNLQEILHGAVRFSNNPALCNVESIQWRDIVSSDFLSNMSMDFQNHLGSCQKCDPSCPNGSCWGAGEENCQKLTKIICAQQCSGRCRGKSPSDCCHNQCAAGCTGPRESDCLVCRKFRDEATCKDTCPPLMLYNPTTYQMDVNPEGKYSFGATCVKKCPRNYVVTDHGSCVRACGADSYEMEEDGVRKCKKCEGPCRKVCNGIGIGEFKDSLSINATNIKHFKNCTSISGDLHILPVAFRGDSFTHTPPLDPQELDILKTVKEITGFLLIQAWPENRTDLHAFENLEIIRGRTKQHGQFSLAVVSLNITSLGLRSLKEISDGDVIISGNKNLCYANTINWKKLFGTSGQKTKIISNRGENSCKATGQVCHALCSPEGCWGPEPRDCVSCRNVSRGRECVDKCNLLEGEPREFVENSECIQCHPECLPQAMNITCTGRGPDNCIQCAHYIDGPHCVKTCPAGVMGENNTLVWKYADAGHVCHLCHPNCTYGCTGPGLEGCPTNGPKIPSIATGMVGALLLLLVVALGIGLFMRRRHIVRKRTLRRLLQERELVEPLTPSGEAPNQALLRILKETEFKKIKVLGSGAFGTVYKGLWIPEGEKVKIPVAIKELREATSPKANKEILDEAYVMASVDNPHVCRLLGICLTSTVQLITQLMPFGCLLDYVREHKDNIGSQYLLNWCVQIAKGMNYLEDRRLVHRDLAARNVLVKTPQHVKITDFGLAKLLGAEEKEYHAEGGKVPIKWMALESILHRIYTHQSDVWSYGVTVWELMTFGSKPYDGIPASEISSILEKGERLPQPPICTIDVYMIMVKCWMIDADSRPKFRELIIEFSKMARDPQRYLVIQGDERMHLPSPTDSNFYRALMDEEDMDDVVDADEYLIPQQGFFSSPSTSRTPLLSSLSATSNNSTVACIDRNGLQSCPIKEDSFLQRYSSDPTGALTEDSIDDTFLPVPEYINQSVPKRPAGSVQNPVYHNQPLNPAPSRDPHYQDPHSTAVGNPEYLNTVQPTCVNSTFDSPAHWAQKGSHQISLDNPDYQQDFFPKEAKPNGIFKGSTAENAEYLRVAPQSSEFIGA

[8] = target: Follistatin-related protein 3 (Homo sapiens) (UniProt O95633); assay: FSTL3 binders on small-molecule microarrays, primary screen, biochemical, small-molecule microarray, 635 nm fluorescence (AID 1105); conditions: FSTL3 binding, higher = more signal;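 note: score merges emission near 667 nm and signal to noise per printed spot across three slides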
Sequence of Follistatin-related protein 3 (Homo sapiens) (O95633 whole entry, looked up): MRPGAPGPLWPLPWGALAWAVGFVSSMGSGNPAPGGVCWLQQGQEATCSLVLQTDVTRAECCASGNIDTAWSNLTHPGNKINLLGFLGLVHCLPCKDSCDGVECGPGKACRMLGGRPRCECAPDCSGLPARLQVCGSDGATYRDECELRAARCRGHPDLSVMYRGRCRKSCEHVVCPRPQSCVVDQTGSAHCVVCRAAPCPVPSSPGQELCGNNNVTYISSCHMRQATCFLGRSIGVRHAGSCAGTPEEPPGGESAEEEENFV

[9] = target: Dickkopf-related protein 1 (Homo sapiens) (UniProt O94907); assay: DKK1 binders on small-molecule microarrays, primary screen, biochemical, small-molecule microarray, 635 nm fluorescence scan (AID 1106); conditions: DKK1 binding, higher = more signal;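 note: score merges emission near 667 nm with signal to noise over three replicate slides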
Sequence of Dickkopf-related protein 1 (Homo sapiens) (O94907 whole entry, looked up): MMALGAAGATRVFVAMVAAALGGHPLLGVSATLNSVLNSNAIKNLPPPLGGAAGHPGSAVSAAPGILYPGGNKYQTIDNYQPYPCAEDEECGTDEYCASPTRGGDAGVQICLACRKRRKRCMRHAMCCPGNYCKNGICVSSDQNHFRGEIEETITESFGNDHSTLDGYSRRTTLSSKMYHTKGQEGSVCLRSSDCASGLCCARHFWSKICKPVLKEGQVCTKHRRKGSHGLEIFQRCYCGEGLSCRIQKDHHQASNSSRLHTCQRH

[10] = test system: Inhibin beta A chain (activin A); assay: INHBA (activin A) binders on microarrays, primary screen, biochemical, small-molecule microarray, 635 nm fluorescence scan (AID 1107); conditions: small-molecule microarray binding, higher = more signal;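 note: mouse activin A protein probed at 4.33 µg/mL on printed slides; score merges bound-protein fluorescence near 667 nm with spot signal-to-noise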

| SMILES | composite z-score [1] | composite z-score [2] | composite z-score [3] | z-score [4] | composite z-score [5] | composite z-score [6] | composite z-score [7] | composite z-score [8] | composite z-score [9] | composite z-score [10] |
| --- | --- | --- | --- | --- | --- | --- | --- | --- | --- | --- |
| COc1ccc(O[C@H]2C=C[C@@H](c3ccccc3)O[C@@H]2CON=C(C)CCC(=O)OC[C@H]2O[C@H](c3ccccc3)C=C[C@@H]2Oc2ccc(OC)cc2)cc1 | 0.0844 | -0.252 | 0.2 | 0.114 (inactive) | -1.19 | -1.59 | -1.63 | -1.25 | -0.591 | 0.95 |
| CC(CCN1CCCCc2nc(C)c(C)cc21)=NOC[C@@H](C)[C@H](OCc1ccccc1)C(C)C | -0.399 | -0.624 | -0.579 | -1.22 (inactive) | -1.78 | -1.03 | -1.77 | -2.25 | -0.991 | 0.736 |
| CCOC(=O)[C@H](CC(C)C)NC(=O)CCC1CC(OC(=O)NCCc2ccc(F)cc2)CC2(CCCC(COC(=O)NCCOc3ccccc3)O2)O1 (stereo not given in full) | 1.4 | -0.0843 | -0.545 | 0.119 (inactive) | 0.989 | 0.508 | 0.672 | 1.1 | 1.52 | -0.0219 |
| COc1ccc(COC(=O)NN=C2C[C@@H](O)[C@@H](O)[C@@H]3[C@@H]4C(=O)N(Cc5ccccc5)C(=O)[C@@H]4CC[C@H]23)cc1 | -0.515 | 0.743 | 1.39 | -0.262 (inactive) | -0.259 | -0.623 | -0.432 | -0.22 | -1.15 | 0.0152 |
| CON=C1[C@H]2CCn3c(=O)n(-c4ccccc4)c(=O)n3[C@H]2[C@H](O)[C@@H]2O[C@H]12 | 0.555 | -0.198 | -0.67 | -0.871 (inactive) | 0.556 | 0.81 | 0.599 | 0.488 | 0.332 | 0.141 |
| CO[C@H]1COC(=O)[C@@H](C)COC(=O)[C@@H](OCc2ccccc2)C=C[C@@H]1C | 0.212 | -0.439 | -0.514 | 0.232 (inactive) | -0.162 | -0.227 | -0.0072 | -0.13 | 0.348 | 0.18 |
| O=C1[C@H]2[C@H]3[C@H](O)[C@H](O)CC(=NOCc4ccccc4)[C@H]3CC[C@H]2C(=O)N1Cc1ccc2c(c1)OCO2 | 0.297 | -0.208 | -0.424 | 0.889 (inactive) | 0.322 | 0.238 | 0.338 | 0.534 | 0.582 | 0.157 |
| CCOC(=O)[C@H](CC(C)C)NC(=O)CCC1CC(OC(=O)NCc2cccc3ccccc23)CC2(CCCC(COC(=O)NCc3ccncc3)O2)O1 (stereo not given in full) | 0.741 | -0.131 | -0.377 | -0.00923 (inactive) | 1.2 | 1.06 | 0.363 | 0.887 | 0.559 | -0.177 |
| CCOC(=O)[C@H](Cc1ccccc1)NC(=O)CCC1CC(OC(=O)NCCc2ccc(F)cc2)CC2(CCCC(COC(=O)NCCOC)O2)O1 (stereo not given in full) | 0.637 | 0.765 | -0.504 | 0.371 (inactive) | 0.984 | 0.614 | 0.856 | 0.969 | 1.13 | 0.163 |
| C=CC[C@@H]1C=C[C@H](ON=C2[C@H]3CCn4c(=O)n(-c5ccccc5)c(=O)n4[C@H]3[C@H](O)[C@@H]3O[C@H]23)[C@@H](CO)O1 | 0.482 | -0.378 | -0.548 | 0.492 (inactive) | 0.51 | -0.596 | 0.55 | 0.485 | 0.536 | 0.376 |
| Cc1ccc(S(=O)(=O)N[C@H]2COC(=O)CC=C[C@H](C)[C@@H](NS(=O)(=O)c3ccc(C)cc3)COC(=O)CC=C[C@@H]2C)cc1 | -0.0784 | -0.217 | -0.588 | 0.647 (inactive) | 0.925 | 0.607 | 0.364 | 0.577 | 0.486 | -0.136 |
| COC(=O)CC=C[C@@H](C)[C@@H](C=NO[C@H](C)c1cn([C@H](CO)Cc2ccccc2)nn1)OC | 0.611 | -0.233 | -0.736 | 0.934 (inactive) | 0.877 | 0.483 | 0.952 | 0.515 | 1.06 | -0.34 |
| C[C@H](ON=C1[C@H]2CCn3c(=O)n(-c4ccccc4)c(=O)n3[C@H]2[C@H](O)[C@@H]2O[C@H]12)c1cn([C@H](CO)Cc2ccccc2)nn1 | -0.0041 | -0.15 | -0.519 | -0.421 (inactive) | 0.513 | 0.266 | 0.377 | 0.659 | 0.559 | 0.437 |
| CON=C[C@@H](C)[C@H](OCc1ccccc1)C(C)C | -0.187 | -0.152 | -0.225 | -0.829 (inactive) | 0.0578 | -0.594 | 0.327 | 0.122 | 0.312 | 0.216 |
| CC(C)=CCCC(C)=CCON=C1C[C@@H](O)[C@@H](O)[C@@H]2[C@@H]3C(=O)N(Cc4ccccc4)C(=O)[C@@H]3CC[C@@H]12 | 0.786 | -0.382 | -1.12 | -0.216 (inactive) | 1.14 | 0.279 | 0.696 | 0.955 | 1.04 | 1.09 |
| CCOC(=O)[C@H](CC(C)C)NC(=O)CCC1CC(OC(=O)NCc2cccc3ccccc23)CC2(CCCC(COC(=O)NCCc3ccc(Cl)cc3)O2)O1 (stereo not given in full) | 0.409 | -0.0738 | -0.406 | -1.18 (inactive) | 0.365 | 0.355 | 0.681 | 0.726 | 0.323 | -0.293 |
| CON=CC[C@@H]1C=C[C@H](OC(C)=O)[C@@H](COC(C)=O)O1 | 0.0728 | -0.146 | -0.0937 | 0.079 (inactive) | 0.277 | 0.184 | 0.393 | 0.727 | 0.531 | 1.68 |
| CC(C)CON=C1C[C@@H](O)[C@@H](O)[C@@H]2[C@@H]3C(=O)N(C4CCCCC4)C(=O)[C@@H]3CC[C@H]12 | 0.209 | 0.0948 | -0.106 | 0.00397 (inactive) | 0.74 | 0.842 | 0.362 | 0.611 | 0.544 | -0.312 |
| CCOC(=O)[C@H](CC(C)C)NC(=O)CCC1CC(OC(=O)NCCc2ccc(F)cc2)CC2(CCCC(COC(=O)NCC(c3ccccc3)c3ccccc3)O2)O1 (stereo not given in full) | 1.1 | 0.096 | -0.437 | 0.0587 (inactive) | 0.588 | 0.873 | 0.319 | 0.824 | 0.697 | -0.0427 |
| COc1ccc(COC(=O)NN=C2C[C@@H](O)[C@@H](O)[C@@H]3[C@@H]4C(=O)N(c5cccc(Oc6ccccc6)c5)C(=O)[C@@H]4CC[C@@H]23)cc1 | -0.0785 | 0.557 | 1.28 | -0.161 (inactive) | -0.518 | -1.2 | -0.322 | -1.07 | -0.89 | 0.247 |
| COC(=O)C=CCCc1coc(C=CCNC(=O)OC)n1 | 0.844 | 0.161 | -0.388 | 0.183 (inactive) | 0.789 | 0.643 | 0.867 | 1.07 | 1.16 | 1.3 |
| CO[C@H]1COC(=O)CC=C[C@H](C)[C@@H](OC)COC(=O)[C@@H](C)NC(=O)CC=C[C@@H]1C | 1.23 | -0.377 | -1.17 | -0.653 (inactive) | 0.447 | 0.597 | 1.27 | 1.44 | 1.49 | 1.52 |
| CCCCC#C[C@@H]1C=C[C@H](Oc2ccc(C(=O)OC)cc2)[C@@H](COC(=O)OCC)O1 | 0.716 | 0.015 | -0.334 | 0.545 (inactive) | 0.785 | 0.277 | 0.385 | 1.05 | 0.414 | 0.273 |
| COC(=O)[C@@H]1CC[C@H](C)[C@@H](c2ccc(C)cc2)N1C(=O)c1ccc(C=NO[C@H](C)c2cn([C@H](CO)Cc3ccccc3)nn2)cc1 | 0.652 | 0.178 | 0.115 | -0.178 (inactive) | 0.694 | 0.835 | 0.551 | 1.05 | 0.81 | 0.135 |
| COc1cccc([C@H]2Oc3ccc(OC)cc3C(=NOC[C@@H](O)COCc3ccco3)[C@@H]2O)c1 | -0.12 | -0.644 | -0.798 | -0.469 (inactive) | -0.0458 | -0.754 | -1.44 | -1.3 | 0.13 | 1.29 |
